Assay results published in PubChem BioAssay AID2284333 (EPA ToxCast).
Inconclusive results are not listed. Active and inactive are the calls of the source. The calls were made as follows: active = hit-call score of the fitted dose curve at least 0.9, where 1 is the maximum; inconclusive = response in the unintended direction; inactive = score below 0.9.

What follows are compounds tested against rainbow trout Glucocorticoid Receptor (GR), nr3c1 (gene 100136786) (UniProt P49843) (assay: ATG_rtGR_EcoTox2: Attagene TRANS-FACTORIAL EcoTox-2 HepG2 Assay for rainbow trout Glucocorticoid Receptor (GR)).
rainbow trout Glucocorticoid Receptor (GR), nr3c1 (gene 100136786), sequence (P49843 whole entry, looked up): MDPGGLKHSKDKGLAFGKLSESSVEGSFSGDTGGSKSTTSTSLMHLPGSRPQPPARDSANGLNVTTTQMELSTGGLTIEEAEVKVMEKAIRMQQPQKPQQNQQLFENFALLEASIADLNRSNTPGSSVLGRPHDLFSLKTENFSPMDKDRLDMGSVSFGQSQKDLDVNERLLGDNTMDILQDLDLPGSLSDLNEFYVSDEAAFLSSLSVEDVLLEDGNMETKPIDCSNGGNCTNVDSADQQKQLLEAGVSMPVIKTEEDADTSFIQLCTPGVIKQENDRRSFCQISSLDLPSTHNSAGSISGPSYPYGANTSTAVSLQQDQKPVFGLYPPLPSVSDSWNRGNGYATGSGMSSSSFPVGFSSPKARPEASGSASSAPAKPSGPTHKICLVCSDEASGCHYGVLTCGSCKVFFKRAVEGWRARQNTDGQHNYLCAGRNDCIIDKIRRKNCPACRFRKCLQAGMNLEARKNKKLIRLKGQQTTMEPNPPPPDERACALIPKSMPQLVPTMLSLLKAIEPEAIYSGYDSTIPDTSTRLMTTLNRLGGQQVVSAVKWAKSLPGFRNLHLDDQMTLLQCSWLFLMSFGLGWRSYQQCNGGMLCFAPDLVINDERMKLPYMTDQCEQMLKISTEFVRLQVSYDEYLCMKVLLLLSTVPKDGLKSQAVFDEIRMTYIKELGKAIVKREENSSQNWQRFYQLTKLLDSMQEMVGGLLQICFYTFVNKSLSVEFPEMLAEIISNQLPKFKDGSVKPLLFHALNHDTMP
Experimental: ATG_EcoTox2 is a cell-based, multiplexed assay created by modifying the existing Attagene TRANS-FACTORIAL system to include a panel of nuclear receptors from some or all the following species: human (Homo sapiens), african clawed frog (Xenopus laevis), rainbow trout (Oncorhynchus mykiss), japanese medaka (Oryzias latipes), and zebrafish (Danio rerio). The ECOTOX2-FACTORIAL format uses HepG2, a human liver cell line, with measurements taken at 24 hours after chemical dosing in a 24-well plate. ATG_rtGR_EcoTox2 is one of 29 assay components calculated in the ATG_EcoTox2 assay. It is designed to make measurements of mRNA induction, a form of inducible reporter, as detected with fluorescence intensity signals by Reverse transcription polymerase chain reaction (RT-PCR) and Capillary electrophoresis technology.The assay endpoint ATG_rtGR_EcoTox2 was analyzed in the positive analysis fitting direction relative to DMSO as the negative control and baseline of activity. Using a type of inducible reporter, measures of mRNA for gain-of-signal activity can be used to understand the reporter gene at the transcription factor-level as they relate to the gene for glucocorticoid receptor. Furthermore, this assay endpoint can be referred to as a primary readout, because this assay has produced multiple assay endpoints where this one serves a reporter gene function. To generalize the intended target to other relatable targets, this assay endpoint is annotated to the nuclear receptor intended target family, where the subfamily is steroidal.
Human liver HepG2 cells are transiently transfected with multiple reporter transcription units (MRTUs) in 6-well plates using FuGene 6 reagent (Roche; 3 ml FuGene/1 mg DNA). The MRTU constructs are regulated by a cis-regulating element (promoter). Each RTU expresses a GAL4-UAS that regulates the transcription of a nearby target reporter gene sequence. A major difference between the CIS and TRANS system is that in CIS activities of endogenous TFs are measured, whereas the TRANS assay evaluates changes in activities of exogenous, chimeric NR-Gal4 proteins. […] At the end of 24 hour incubation, total RNA was isolated using TriZol reagent (Invitrogen). The isolated RNA is then reverse-transcribed using oligo(dT) primer and Mo-MLV reverse transcriptase (Invitrogen) with DNAse I (Ambion) treatment for 30 min. The one-tenth of the produced cDNA was amplified by PCR using Taq DNA polymerase (Invitrogen) and two reporter sequence-specific primers. The PCR products were fluorescently labeled by primer extension with 6-arboxyfluorescein (6-FAM) 5'-labeled reporter sequence-specific primer (2 min at 95 C, 20 s at 68 C and 10 min at 72 C) and these products were digested with 5U of HpaI (New England Biolabs) for 2h at 37 C. The fragments were purified using Qiaquick PCR columns (Qiagen), analyzed on an ABI 3130xL genetic analyzer (Applied Biosystems) with peak positions identified by using a set of X-rhodamine (ROX)-labeled MapMarker1000 molecular weight standards (BioVentures). The raw capillary electrophoresis data was processed using Attagraph software (Attagene).
`Cc1ccc(C)c(OCCCC(C)(C)C(=O)O)c1` was tested, and the outcome was “inactive”. With `C[C@@H]1C[C@H]2[C@@H]3CCC4=CC(=O)C=C[C@]4(C)[C@@]3(F)[C@@H](O)C[C@]2(C)[C@@]1(O)C(=O)COP(=O)(O)O` the AC50 was 0.0206 µM (active). With `CC(c1cc2ccccc2s1)N(O)C(N)=O` (stereo unspecified) the outcome was “inactive”. In the case of `C=C(c1ccc(C(=O)O)cc1)c1cc2c(cc1C)C(C)(C)CCC2(C)C`, the outcome is reported as “inactive”. With `CC(C)OC(=O)C(C)(C)Oc1ccc(C(=O)c2ccc(Cl)cc2)cc1` the outcome was “inactive”. For `CC(C)(Oc1ccc(Cl)cc1)C(=O)O`, the outcome was “inactive”.
